This is a sample that favours compounds with a hit; in the whole collection about 7% have one here.
PLK1 PBD block – qHTS for Inhibitors of PLK1-PDB (polo-like kinase 1 - polo-box domain): Primary Screen. Serine/threonine-protein kinase PLK1 (Homo sapiens), P53350. Plk1 PBD binding of FITC phosphopeptide, fluorescence polarization. Potency, µM, for inactives: max response, negative = inhibition, usual class: inhibitors. 360,000 compounds, 2.8% hits. AID 720504, 2013; also: potency is read from the fitted curve at half-maximal effect; series mostly up to about 57 µM; % is scaled to controls: 0 for no effect and ±100 for the full control effect; nearly all actives have a fitted effect of over 65% in size
GCN5L2 inh – qHTS Assay for Inhibitors of GCN5L2 | Histone acetyltransferase KAT2A (Homo sapiens), Q92830 | 390,000 compounds, 0.21% hits | AID 504327, 2011 | Potency, µM (top dose mostly 58.9 µM), inactives show top-dose activity change, negative = inhibition, most hits filed as inhibitors | GCN5L2 HAT assay, ThioGlo1 CoA-SH fluorescence; also: potency is read from the fitted curve at half-maximal effect; % is scaled to controls: 0 for no effect and ±100 for the full control effect
Target sequence (Q92830 whole entry, looked up): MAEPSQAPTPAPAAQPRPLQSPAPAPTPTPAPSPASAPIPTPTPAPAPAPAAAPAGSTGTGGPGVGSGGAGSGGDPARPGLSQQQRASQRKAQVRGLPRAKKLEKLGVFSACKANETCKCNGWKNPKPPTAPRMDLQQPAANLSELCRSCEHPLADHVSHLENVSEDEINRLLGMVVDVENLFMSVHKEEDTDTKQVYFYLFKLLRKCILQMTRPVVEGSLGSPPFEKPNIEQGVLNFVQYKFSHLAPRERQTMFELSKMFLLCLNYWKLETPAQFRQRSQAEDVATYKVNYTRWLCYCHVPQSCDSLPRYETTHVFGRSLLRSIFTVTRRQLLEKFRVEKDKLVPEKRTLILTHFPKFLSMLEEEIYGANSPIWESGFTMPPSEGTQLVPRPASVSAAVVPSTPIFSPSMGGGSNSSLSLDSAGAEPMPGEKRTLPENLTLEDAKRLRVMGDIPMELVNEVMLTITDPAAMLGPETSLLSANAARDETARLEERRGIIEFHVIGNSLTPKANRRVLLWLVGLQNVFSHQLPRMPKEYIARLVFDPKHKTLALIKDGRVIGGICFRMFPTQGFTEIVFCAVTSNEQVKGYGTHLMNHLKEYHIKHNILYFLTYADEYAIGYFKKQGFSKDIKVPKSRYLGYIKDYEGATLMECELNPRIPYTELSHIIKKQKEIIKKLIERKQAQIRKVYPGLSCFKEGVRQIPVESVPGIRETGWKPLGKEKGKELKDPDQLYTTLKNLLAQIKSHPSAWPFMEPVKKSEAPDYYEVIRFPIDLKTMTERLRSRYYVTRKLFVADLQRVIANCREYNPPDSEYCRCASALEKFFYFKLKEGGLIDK
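ThioGlo1-coupled HAT assay: 20nM GCN5L2, 70uM acetyl-CoA, 75uM H3(1-25) peptide, pH 7.5. Fluorescence read at 340/540nm at start and after 20 min at room temperature.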
JMJD2A Tudor – qHTS Assay for Inhibitors of JMJD2A-Tudor Domain; Lysine-specific demethylase 4A (Homo sapiens), O75164; AlphaScreen JMJD2A-Tudor / H3K4me3 peptide binding; Potency, µM (top dose mostly 114 µM), inactives show at the top dose activity change, negative = inhibition, actives largely listed as inhibitors; 390,000 compounds, 4.4% hits; also: potency is read from the fitted curve at half-maximal effect; % is scaled to controls: 0 for no effect and ±100 for the full control effect; nearly all actives have a fitted effect of over 50% in size
BAZ2B inh – qHTS Assay for Inhibitors of BAZ2B | Bromodomain adjacent to zinc finger domain protein 2B (Homo sapiens), Q9UIF8 | AlphaScreen BAZ2B-H3K14Ac peptide displacement | Potency, µM (series often up to 114 µM), without a hit: at the top dose activity change, negative = inhibition, most hits filed as inhibitors | 360,000 compounds, 4.4% hits | AID 504333, 2011; also: potency is read from the fitted curve at half-maximal effect; % is scaled to controls: 0 for no effect and ±100 for the full control effect; nearly all actives have a fitted effect of over 60% in size
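BAZ2B (50 nM) with biotin-H3(5-23)K14Ac peptide (50 nM) in PBS pH 7.4, 0.01% Tween-20, preformed 30 min, then compound 30 min at room temperature; top concentration 110uM. AlphaScreen streptavidin donor/nickel chelate acceptor beads (10 ug/mL final), 20 min dark, signal read.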
HP1b chromo inh – HTS for Inhibitors of HP1-beta Chromodomain Interactions with Methylated Histone Tails; AlphaScreen HP1-beta / biotin-H3K9me3 peptide binding; Chromobox protein homolog 1 (Homo sapiens), P83916; Potency, µM (doses to about 114 µM), inactives show top-dose activity change, negative = inhibition, actives largely listed as inhibitors; 390,000 compounds, 0.56% hits; also: potency is read from the fitted curve at half-maximal effect; nearly all actives have a fitted effect of over 70% in size
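Compound inhibition of the preformed complex between 50 nM HP1-beta and 50 nM biotinylated H3K9me3 peptide was read by AlphaScreen. Buffer was PBS pH 7.4 with 0.01% Tween-20. Incubations ran 30 min at room temperature, with 10 ug/mL donor/acceptor beads.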
PI5P4K alpha inh – qHTS for Inhibitors of phosphatidylinositol 5-phosphate 4-kinase (PI5P4K). Phosphatidylinositol 5-phosphate 4-kinase type-2 alpha (Homo sapiens), P48426. PI5P4Kalpha enzyme, ADP-Glo luminescence, 60 min; active compounds read low. max response, %. 330,000 compounds, 1.2% hits. AID 652105, 2013; active = max response of -50% or lower; inconclusive = between -30% and -50%; inactive = -30% or higher; also: value at the top dose of about 77 µM; % is scaled to controls: 0 for no effect and ±100 for the full control effect
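Luminescence from ADP-Glo served as readout of PI5P4Kalpha activity in a qHTS format. Reaction: enzyme, substrate, compound, ATP at 5 microM final, 60 min at RT.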
Active calls of the source: *; ? = inconclusive; . = not tested or not shown; [ ] = dose if it differs, or a comment. Unless noted, calls follow the shape of the dose curve; as a rule, active = well fitted curve in the direction sought with a large enough effect; inconclusive = small, poorly fitted or top-dose-only effect, or another doubt; inactive = no such curve, though single readings can be large; an effect the other way counts as inactive or inconclusive.

SMILES | PLK1 PBD block | GCN5L2 inh | JMJD2A Tudor | BAZ2B inh | HP1b chromo inh | PI5P4K alpha inh
COc1ccc(-c2cn3nc(N4CCC(C(=O)Nc5ccc(C)cc5)CC4)sc3n2)cc1 | . | 0% | -3% | 1% | 21% | .
S=c1[nH]nc(-c2ccco2)n1/N=C/c1ccc(Cl)cc1Cl | ? | ? | 40µM* | ? | -21% | .
Cc1ccc(CN2CCN(/N=C/c3cc(Br)cc(Br)c3O)CC2)cc1 | 17µM* | -10% | ? | -33% | ? | -7
CCC(=O)N(Cc1cc(=O)[nH]c2ccccc12)C1CCCCC1 | 24µM* | -5% | ? | 5% | -4% | -12
CCCc1c(-c2ccc(O)cc2)nn(-c2ccc(O)cc2)c1-c1ccc(O)cc1 | -10% | -20% | -29% | ? | 22% | -53*
Cc1cc(Cl)cc(Cl)c1OCCN1CCCC1 | -1% | -2% | 50µM* | -9% | ? | 3
Cc1ccc(N2CCN(C(=O)Cn3ncc4c([nH]c5ccc(C)cc54)c3=O)CC2)c(C)c1 | . | 1% | -14% | 9%[57.1 µM] | 21% | .
COC(=O)c1oc2ccc(Br)cc2c1-n1cccc1 | -4% | -6% | -29% | -1% | 21% | 12
CC(C)CC(=O)N1CCN(Cc2ccc(C(F)(F)F)cc2)CC1 | 9% | -18% | 28µM* | ? | ? | -1
CCOc1ccc(CNC(=O)CN2C(=O)C(c3ccccc3)Oc3cccnc32)cc1 (stereo not drawn) | -2% | -15% | -24% | 71µM* | 30% | -10
CCC1C(C#N)=C(SCC(N)=O)NC2=C1C(=O)CC(C)(C)C2 (stereo not drawn) | 27µM* | 1% | 71µM* | 1% | -6% | -10
O=C(CSc1cn(CC(=O)N2CCCC2)c2ccccc12)Nc1cc(C(F)(F)F)ccc1Cl | . | -12% | -23% | -16% | 16% | .
O=C(CCn1cccn1)N1CCCC(N2CCN(c3cccc(C(F)(F)F)c3)CC2)C1 (stereo not drawn) | 3% | -4% | -8% | -12% | 39% | 0
COc1ccc(NC(=O)CCSc2ccc(F)cc2)cc1 | -2% | -6% | -15% | 14% | 36% | -2
Cn1cnc(Sc2ncnc3nc[nH]c23)c1[N+](=O)[O-] | ? | ? | 6.3µM* | ? | ? | ?
Fc1c(F)c(F)c(/C=N/NC(=S)Nc2cccnc2)c(F)c1F | -6% | 3% | -20% | -12% | 30% | -11
COCCn1c(C)cc(C(=O)COC(=O)c2cccc(O)c2)c1C | -9% | 17% | -24% | ? | -6% | -7
Clc1ccc(C2NCCc3sccc32)cc1 (stereo not drawn) | -16% | -8% | -10% | -1% | 20% | -1
COC(=O)[C@H](CCSC)NC(=O)[C@@H](Cc1cnc[nH]1)NC(=O)OCc1ccccc1 | -3% | 19% | -20% | -21% | 1% | 0
COc1ccc2[nH]c3c(=O)n(CCCCC(=O)NCCC(C)C)c(=S)[nH]c3c2c1 | 12µM* | -17% | ? | -6% | 28% | -30
Cc1cc(C)cc(NC(=S)NCc2ccc(S(N)(=O)=O)cc2)c1 | ? | 3% | -6%[57.1 µM] | 2% | 36% | -7
Cc1ccc(S(=O)(=O)N2CCCCC2)cc1NC(=O)COC(=O)c1cccn1C | -18% | -5% | ? | . | 5% | -6
Cc1cccc(C)c1N1C(=O)CC(N2CCN(S(=O)(=O)c3ccccc3F)CC2)C1=O (stereo not drawn) | -9% | -6% | -17% | . | 31% | -27
O=C(O)c1cc2cccc(S(=O)(=O)N3CCCCC3)c2cc1O | -21% | -17% | 8% | 8% | 56% | -64*
O=C(OCc1ccc([N+](=O)[O-])cc1Cl)c1cnccn1 | -5% | 36% | -12% | -28% | 9% | -5
SMILES | PLK1 PBD block | GCN5L2 inh | JMJD2A Tudor | BAZ2B inh | HP1b chromo inh | PI5P4K alpha inh
CN(C)c1ccc(/C=N/NC(=S)NCc2ccco2)cc1 | -11% | -3% | -24%[57.1 µM] | ? | 7% | 0
Cc1ccc(NC(=O)C2C(c3ccccc3)C2(Cl)Cl)c(C)c1 (stereo not drawn) | 21µM* | -9% | ? | 8% | -6% | -15
O=C(O)CCc1ccc(-c2ccccc2)n1CC(=O)O | -1% | -9% | ? | -19% | 9% | .
Nc1nc(SCC(=O)Nc2ccc(Cl)cn2)n[nH]1 | 30µM* | -11% | -17%[11.4 µM] | -10% | ? | 1
COC(=O)c1c(-c2ccccc2)csc1N | 11µM* | . | -15%[57.1 µM] | ? | ? | -3
Cc1cc(C)n2ncc(C(=O)Nc3ccccc3)c2n1 | . | . | -14% | . | . | .
CS(=O)(=O)NCCn1ccc2ccccc21 | 30µM* | 0% | ? | . | 13% | -17
COc1ccccc1N1CCN(C(=O)CCn2cnc3onc(-c4ccc(F)cc4)c3c2=O)CC1 | . | 28% | -36% | -1%[57.1 µM] | -14% | .
Cc1nc(NC(=O)c2ccccc2)sc1-c1cc(C(=O)NCCO)nn1Cc1ccccc1 | -2% | . | . | . | . | 3
O=C(C1CCCN(Cc2ccccc2F)C1)N1CCCC1 (stereo not drawn) | 3% | -8% | 28µM* | 56µM* | ? | 5
COc1ccc(C2=Nc3ccccc3NC(c3cccs3)=N2)cc1 | . | 1% | -23% | -1% | 4% | .
CSCCC(NS(=O)(=O)c1ccc(C)cc1)C(=O)NNC(=O)c1csc(N2CCOCC2)n1 (stereo not drawn) | -10% | -4% | -16% | -5% | 51% | -2
COc1cccc(Oc2ccc(OC)cc2C(=O)O)c1 | 0% | -3% | 25µM* | -34% | 6% | 12
C=CCOc1ccccc1CN1CCCN(C)CC1 | -14% | -1% | 10µM* | 71µM* | ? | -12
CCCCNC(=O)c1sc2ncnc(N3CCc4ccccc4C3)c2c1C | 27µM* | 1% | -17% | 6% | 2% | .
CNc1ncnc(NC)c1[N+](=O)[O-] | -1% | . | -6% | . | 6% | -3
CN1CCN(C(c2ccc(C(F)(F)F)cc2)c2cc(Cl)c3cccnc3c2O)CC1 (stereo not drawn) | . | -7% | . | 40µM* | . | .
Oc1[nH]c(=S)sc1/C=C1\C(c2ccccc2)=Nc2ccccc21 | -22% | -2% | 16µM* | ? | -14% | -74*

Screening data from PubChem.
